Common to all, as to assay: DAPPL (digital affinity profiling via proximity ligation, sequencing); 10 mM Tris-HCl pH 7.5, 50 mM NaCl, 1 mM DTT, 4% glycerol, room temperature, 30 min; GST-TFs on glutathione beads, 16-mer random dsDNA library, 0.1% formaldehyde crosslink after washing; high values mean tight binding
One assay concerns the target T1, FLI1 (Homo sapiens, UniProt Q01543 1-452).
T1 sequence: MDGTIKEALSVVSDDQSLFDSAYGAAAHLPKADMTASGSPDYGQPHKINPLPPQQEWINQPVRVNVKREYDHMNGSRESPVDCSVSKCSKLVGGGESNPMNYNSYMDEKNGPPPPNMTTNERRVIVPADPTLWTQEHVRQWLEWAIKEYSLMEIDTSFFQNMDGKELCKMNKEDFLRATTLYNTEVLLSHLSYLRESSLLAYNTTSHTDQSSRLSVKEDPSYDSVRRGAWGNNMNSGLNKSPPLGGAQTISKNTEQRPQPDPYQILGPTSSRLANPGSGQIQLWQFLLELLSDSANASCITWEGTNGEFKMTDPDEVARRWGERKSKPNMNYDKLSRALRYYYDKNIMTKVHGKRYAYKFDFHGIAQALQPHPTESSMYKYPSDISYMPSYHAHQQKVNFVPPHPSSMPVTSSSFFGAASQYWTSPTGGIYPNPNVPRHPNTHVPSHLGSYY
As to conditions: protein: recombinant; tags: N-terminal GST; dsDNA, one strand shown. In short, it runs like this: (§1)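 Beads coated with glutathione captured GST-fused human transcription factors that had been expressed in yeast, and the factors were then given DNA barcodes and pooled with a tag-only sample. The pools were incubated with 200 nmole of a random double-stranded 16-mer DNA library in Tris/NaCl/DTT/glycerol buffer for 30 min at room temperature, washed, crosslinked with 0.1% formaldehyde and proximity-ligated with BsaI/T4 ligase at 37 °C for 1 h. PCR amplification and Illumina NextSeq500 sequencing came last. Binding signal is each hexamer's read frequency for a factor divided by its frequency for the tag-only sample.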

Another assay has as its target T2, ELK1 (Homo sapiens, UniProt P19419 1-428).
T2 sequence: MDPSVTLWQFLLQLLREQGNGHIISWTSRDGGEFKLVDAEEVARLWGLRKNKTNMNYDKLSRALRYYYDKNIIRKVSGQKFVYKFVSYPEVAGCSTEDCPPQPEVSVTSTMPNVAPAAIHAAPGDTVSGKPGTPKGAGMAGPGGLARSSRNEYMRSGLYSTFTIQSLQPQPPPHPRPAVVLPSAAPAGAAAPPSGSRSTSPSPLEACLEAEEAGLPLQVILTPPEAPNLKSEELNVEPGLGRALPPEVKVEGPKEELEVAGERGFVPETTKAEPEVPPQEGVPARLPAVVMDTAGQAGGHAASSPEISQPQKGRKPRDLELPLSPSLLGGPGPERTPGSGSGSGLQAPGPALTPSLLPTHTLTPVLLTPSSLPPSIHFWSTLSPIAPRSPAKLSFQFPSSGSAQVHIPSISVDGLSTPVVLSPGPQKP
As to conditions: protein: recombinant; tags: N-terminal GST; dsDNA, one strand shown. The gist of the method:
as §1

The next assay has as its target T3, GABPA (Homo sapiens, UniProt Q06546 1-454).
T3 sequence: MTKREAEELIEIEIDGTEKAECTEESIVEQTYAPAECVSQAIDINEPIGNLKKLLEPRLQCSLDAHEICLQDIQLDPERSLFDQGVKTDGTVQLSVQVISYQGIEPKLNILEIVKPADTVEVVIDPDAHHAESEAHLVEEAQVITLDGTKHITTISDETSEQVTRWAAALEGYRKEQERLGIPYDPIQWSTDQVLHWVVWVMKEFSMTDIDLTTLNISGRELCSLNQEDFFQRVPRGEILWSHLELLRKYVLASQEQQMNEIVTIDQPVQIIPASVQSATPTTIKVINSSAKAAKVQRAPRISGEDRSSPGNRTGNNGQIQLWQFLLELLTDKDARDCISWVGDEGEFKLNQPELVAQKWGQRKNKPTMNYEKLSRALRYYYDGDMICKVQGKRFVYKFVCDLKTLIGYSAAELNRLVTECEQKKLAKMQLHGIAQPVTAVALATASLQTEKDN
To be noted: protein: recombinant; tags: N-terminal GST; dsDNA, one strand shown. The gist of the method: as §1

The target in the next assay is T4, ERG (Homo sapiens, UniProt P11308 1-479).
T4 sequence: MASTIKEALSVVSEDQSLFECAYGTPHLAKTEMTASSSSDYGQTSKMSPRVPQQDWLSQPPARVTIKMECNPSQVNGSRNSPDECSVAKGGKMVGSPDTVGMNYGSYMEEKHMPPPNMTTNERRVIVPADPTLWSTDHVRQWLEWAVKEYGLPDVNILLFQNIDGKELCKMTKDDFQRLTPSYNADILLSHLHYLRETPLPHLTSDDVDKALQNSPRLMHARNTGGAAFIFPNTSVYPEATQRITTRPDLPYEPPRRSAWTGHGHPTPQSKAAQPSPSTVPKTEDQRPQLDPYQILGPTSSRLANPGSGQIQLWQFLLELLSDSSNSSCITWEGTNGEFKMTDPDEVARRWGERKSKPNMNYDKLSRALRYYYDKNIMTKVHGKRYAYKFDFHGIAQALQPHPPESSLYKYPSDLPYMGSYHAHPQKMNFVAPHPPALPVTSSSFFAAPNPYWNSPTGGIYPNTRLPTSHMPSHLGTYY
To be noted: protein: recombinant; tags: N-terminal GST; dsDNA, one strand shown. The gist of the method: as §1

The target of the next assay is ELF1 (Homo sapiens, UniProt P32519 1-619). As to conditions: protein: recombinant; tags: N-terminal GST; dsDNA, one strand shown. The gist of the method:
as §1

Another assay has as its target SPI1 (Homo sapiens, UniProt P17947 1-270). To be noted: protein: recombinant; tags: N-terminal GST; dsDNA, one strand shown. The gist of the method:
as §1

In the next assay the target is SPIB (Homo sapiens, UniProt Q01892 1-262). To be noted: protein: recombinant; tags: N-terminal GST; dsDNA, one strand shown. The gist of the method:
as §1

The target in a further assay is T5, ELK3 (Homo sapiens, UniProt P41970 1-407).
T5 sequence: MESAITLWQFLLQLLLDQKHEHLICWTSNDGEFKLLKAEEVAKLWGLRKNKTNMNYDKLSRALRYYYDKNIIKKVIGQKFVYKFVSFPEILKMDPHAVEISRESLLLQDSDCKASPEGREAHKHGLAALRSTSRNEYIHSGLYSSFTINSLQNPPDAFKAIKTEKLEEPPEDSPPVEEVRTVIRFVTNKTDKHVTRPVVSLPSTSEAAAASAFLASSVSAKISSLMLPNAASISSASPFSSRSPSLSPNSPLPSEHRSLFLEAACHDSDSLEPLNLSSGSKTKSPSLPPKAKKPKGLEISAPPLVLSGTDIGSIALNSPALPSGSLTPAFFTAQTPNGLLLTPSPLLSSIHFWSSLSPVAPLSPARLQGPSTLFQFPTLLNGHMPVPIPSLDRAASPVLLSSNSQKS
As to conditions: protein: recombinant; tags: N-terminal GST; dsDNA, one strand shown. The gist of the method: as §1

Another assay deals with T6, FEV (Homo sapiens, UniProt Q99581 1-238).
T6 sequence: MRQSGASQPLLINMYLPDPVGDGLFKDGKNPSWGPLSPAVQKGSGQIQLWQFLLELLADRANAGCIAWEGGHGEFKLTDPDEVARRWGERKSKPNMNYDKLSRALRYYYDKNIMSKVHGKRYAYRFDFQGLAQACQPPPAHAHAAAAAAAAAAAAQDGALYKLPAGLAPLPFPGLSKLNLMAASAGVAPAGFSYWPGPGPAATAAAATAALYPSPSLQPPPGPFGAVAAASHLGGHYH
As to conditions: protein: recombinant; tags: N-terminal GST; dsDNA, one strand shown. The gist of the method:
as §1

Another assay has as its target ETV5 (Homo sapiens, UniProt P41161 1-510). As to conditions: protein: recombinant; tags: N-terminal GST; dsDNA, one strand shown. In short, it runs like this: as §1
The next assay deals with HSF1 (Homo sapiens, UniProt Q00613 1-529). As to conditions: protein: recombinant; tags: N-terminal GST; chain copies: 3; dsDNA, one strand shown. In short, it runs like this: as §1
HSF1, sequence (Q00613 whole entry): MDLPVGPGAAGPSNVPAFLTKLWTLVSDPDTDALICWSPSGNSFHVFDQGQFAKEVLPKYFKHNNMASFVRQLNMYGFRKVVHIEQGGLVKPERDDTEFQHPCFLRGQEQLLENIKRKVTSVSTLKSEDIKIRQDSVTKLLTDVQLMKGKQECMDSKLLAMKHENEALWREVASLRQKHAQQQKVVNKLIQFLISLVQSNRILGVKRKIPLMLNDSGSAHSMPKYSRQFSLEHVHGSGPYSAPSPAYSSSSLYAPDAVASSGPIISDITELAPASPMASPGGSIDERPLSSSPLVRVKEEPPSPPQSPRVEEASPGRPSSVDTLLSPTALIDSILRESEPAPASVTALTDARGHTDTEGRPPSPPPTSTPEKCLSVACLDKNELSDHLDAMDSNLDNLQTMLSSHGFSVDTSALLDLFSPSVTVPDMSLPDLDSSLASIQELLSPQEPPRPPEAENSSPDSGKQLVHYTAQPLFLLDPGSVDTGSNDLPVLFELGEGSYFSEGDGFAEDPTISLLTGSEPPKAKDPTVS
In a further assay the target is T7, SPIC (Homo sapiens, UniProt Q8N5J4 1-248).
T7 sequence: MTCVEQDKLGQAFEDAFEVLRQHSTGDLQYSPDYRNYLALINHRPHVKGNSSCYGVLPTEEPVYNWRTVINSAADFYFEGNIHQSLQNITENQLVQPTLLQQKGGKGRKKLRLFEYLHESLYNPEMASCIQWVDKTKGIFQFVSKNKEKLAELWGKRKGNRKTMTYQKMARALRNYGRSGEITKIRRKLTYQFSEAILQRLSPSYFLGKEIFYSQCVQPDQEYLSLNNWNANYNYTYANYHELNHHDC
As to conditions: protein: recombinant; tags: N-terminal GST; dsDNA, one strand shown. The gist of the method: as §1

The next assay concerns the target ELF4 (Homo sapiens, UniProt Q99607 1-663). As to conditions: protein: recombinant; tags: N-terminal GST; dsDNA, one strand shown. The gist of the method:
as §1

A further assay addresses T8, ELK4 (Homo sapiens, UniProt P28324-2 1-405).
T8 sequence: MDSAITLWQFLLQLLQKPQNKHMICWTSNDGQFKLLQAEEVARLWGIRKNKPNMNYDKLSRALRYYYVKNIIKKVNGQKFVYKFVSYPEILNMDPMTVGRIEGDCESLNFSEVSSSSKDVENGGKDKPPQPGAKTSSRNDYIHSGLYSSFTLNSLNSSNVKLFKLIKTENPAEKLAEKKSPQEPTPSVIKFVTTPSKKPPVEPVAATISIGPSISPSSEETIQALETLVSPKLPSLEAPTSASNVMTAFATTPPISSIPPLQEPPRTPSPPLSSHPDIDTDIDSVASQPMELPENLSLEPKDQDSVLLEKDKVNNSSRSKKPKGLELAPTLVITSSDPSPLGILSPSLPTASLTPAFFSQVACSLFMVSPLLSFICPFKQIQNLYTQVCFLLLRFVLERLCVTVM
To be noted: protein: recombinant; tags: N-terminal GST; dsDNA, one strand shown. The gist of the method:
as §1

The target of the next assay is T9, ELF3 (Homo sapiens, UniProt P78545 1-371).
T9 sequence: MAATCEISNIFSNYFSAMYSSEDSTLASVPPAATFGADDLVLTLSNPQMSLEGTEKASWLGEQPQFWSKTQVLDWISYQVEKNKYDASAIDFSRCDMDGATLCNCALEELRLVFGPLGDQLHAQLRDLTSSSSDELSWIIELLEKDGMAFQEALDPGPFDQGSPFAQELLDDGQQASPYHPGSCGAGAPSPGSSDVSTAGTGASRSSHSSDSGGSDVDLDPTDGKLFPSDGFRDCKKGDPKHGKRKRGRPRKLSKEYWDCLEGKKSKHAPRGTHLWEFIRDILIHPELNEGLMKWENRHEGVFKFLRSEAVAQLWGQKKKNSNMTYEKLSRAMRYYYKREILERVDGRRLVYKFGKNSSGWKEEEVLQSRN
To be noted: protein: recombinant; tags: N-terminal GST; dsDNA, one strand shown. In short, it runs like this: as §1

Another assay deals with CRX (Homo sapiens, UniProt O43186 1-299). To be noted: protein: recombinant; tags: N-terminal GST; dsDNA, one strand shown. The gist of the method:
as §1

Another assay concerns the target ETV1 (Homo sapiens, UniProt P50549 1-477). As to conditions: protein: recombinant; tags: N-terminal GST; dsDNA, one strand shown. In short, it runs like this:
as §1

SPIB, sequence (Q01892 whole entry): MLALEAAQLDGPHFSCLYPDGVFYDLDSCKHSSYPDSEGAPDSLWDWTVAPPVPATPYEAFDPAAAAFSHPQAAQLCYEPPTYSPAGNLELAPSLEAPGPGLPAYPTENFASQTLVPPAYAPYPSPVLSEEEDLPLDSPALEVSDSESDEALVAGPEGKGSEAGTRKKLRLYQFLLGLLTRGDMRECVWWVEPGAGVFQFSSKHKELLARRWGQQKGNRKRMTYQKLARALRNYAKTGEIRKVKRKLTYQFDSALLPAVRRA
CRX, sequence (O43186 whole entry): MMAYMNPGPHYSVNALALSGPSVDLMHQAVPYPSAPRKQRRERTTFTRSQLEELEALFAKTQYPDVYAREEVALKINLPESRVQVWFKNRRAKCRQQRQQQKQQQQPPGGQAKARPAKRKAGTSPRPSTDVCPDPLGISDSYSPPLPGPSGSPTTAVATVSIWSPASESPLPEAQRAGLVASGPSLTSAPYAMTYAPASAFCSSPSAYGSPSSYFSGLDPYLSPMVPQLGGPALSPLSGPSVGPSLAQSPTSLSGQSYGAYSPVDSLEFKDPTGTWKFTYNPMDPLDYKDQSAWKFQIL
ETV5, sequence (P41161 whole entry): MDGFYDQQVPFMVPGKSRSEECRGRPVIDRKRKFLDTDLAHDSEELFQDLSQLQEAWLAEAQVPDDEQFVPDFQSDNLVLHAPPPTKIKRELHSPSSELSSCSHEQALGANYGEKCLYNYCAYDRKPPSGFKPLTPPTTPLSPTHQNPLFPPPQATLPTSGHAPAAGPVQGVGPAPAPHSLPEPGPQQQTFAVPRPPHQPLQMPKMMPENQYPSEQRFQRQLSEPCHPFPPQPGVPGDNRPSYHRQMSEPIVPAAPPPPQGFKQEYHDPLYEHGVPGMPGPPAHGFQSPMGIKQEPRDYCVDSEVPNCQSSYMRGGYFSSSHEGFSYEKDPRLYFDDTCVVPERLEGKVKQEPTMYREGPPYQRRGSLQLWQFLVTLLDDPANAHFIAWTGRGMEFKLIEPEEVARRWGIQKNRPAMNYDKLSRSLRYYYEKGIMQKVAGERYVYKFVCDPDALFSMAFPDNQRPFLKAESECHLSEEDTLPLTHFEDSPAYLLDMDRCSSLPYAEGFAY
ELF4, sequence (Q99607 whole entry): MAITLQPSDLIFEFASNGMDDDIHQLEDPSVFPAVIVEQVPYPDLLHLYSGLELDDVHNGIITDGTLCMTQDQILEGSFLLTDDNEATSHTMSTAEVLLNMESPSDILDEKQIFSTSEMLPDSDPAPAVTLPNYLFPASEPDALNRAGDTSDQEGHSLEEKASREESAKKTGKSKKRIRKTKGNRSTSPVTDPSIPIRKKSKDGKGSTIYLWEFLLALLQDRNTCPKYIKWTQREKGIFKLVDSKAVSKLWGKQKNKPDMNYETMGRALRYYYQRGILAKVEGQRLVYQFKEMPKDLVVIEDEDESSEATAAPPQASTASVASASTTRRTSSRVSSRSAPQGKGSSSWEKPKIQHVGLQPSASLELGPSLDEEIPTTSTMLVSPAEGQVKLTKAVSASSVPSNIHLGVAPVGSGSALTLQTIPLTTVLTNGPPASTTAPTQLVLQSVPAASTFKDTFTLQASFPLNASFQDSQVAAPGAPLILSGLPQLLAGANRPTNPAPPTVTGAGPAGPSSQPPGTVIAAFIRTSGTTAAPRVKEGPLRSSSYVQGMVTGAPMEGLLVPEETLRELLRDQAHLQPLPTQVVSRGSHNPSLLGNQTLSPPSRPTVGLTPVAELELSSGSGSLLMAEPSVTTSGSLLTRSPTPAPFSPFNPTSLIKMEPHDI
ETV1, sequence (P50549 whole entry): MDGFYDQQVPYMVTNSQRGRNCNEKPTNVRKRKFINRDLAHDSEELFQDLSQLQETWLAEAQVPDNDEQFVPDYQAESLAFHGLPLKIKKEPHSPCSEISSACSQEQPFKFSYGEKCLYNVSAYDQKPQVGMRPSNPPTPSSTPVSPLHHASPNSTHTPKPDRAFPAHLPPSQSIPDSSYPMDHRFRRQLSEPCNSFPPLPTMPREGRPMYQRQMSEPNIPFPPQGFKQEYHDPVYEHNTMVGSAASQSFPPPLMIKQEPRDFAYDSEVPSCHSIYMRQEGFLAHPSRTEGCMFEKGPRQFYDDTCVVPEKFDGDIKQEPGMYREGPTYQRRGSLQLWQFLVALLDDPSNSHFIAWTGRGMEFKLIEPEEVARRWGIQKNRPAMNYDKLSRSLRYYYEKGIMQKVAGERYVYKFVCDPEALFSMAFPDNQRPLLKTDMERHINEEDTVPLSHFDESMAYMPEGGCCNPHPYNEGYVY
ELF1, sequence (P32519 whole entry): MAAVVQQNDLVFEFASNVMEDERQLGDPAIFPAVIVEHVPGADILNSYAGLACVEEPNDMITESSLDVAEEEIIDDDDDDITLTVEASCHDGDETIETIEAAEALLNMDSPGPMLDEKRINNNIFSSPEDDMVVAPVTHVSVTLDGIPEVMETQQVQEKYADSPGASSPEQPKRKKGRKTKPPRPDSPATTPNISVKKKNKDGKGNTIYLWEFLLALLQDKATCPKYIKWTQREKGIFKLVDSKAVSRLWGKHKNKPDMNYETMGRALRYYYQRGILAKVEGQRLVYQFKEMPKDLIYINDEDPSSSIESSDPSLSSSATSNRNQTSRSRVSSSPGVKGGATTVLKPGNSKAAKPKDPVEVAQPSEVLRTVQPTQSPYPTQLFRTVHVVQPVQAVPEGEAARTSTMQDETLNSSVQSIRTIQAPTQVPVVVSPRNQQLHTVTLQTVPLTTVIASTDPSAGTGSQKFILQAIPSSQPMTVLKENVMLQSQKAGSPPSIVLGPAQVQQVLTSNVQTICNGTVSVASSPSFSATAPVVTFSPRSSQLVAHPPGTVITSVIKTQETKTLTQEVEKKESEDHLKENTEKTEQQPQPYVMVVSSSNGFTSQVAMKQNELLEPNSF

On to GCTTTT, for which the binding signal in the assay with FLI1 was 1.06 fold enrichment (6-mer frequency, TF over GST control); with ELK1 it was 1.05 fold enrichment (6-mer frequency, TF over GST control); with GABPA it was 1.16 fold enrichment (6-mer frequency, TF over GST control); with ERG, 1 fold enrichment (6-mer frequency, TF over GST control); with ELF1 it was 1.09 fold enrichment (6-mer frequency, TF over GST control); with SPI1, 1.33 fold enrichment (6-mer frequency, TF over GST control). Moreover, the binding signal is 1.16 fold enrichment (6-mer frequency, TF over GST control) in the assay with SPIB; 1.11 fold enrichment (6-mer frequency, TF over GST control) with ELK3; 1.07 fold enrichment (6-mer frequency, TF over GST control) with FEV; 1.09 fold enrichment (6-mer frequency, TF over GST control) with ETV5; 1.12 fold enrichment (6-mer frequency, TF over GST control) with HSF1; 1.12 fold enrichment (6-mer frequency, TF over GST control) in the assay with SPIC. Moreover, the binding signal was 1.18 fold enrichment (6-mer frequency, TF over GST control) in the assay with ELF4; 1.17 fold enrichment (6-mer frequency, TF over GST control) in the assay with ELK4; 1.14 fold enrichment (6-mer frequency, TF over GST control) in the assay with ELF3; 1.32 fold enrichment (6-mer frequency, TF over GST control) in the assay with CRX; 1.1 fold enrichment (6-mer frequency, TF over GST control) with ETV1.

Values taken from publication PMC7862700, “An all-to-all approach to the identification of sequence-specific readers for epigenetic DNA modifications on cytosine”.
